# Measured values: PubChem BioAssay (NCATS)
# Where “and” joins values, the source holds several entries; their conditions need not be identical. Equal values may be shown once. Values without a mark were called inactive. Records with an inconclusive call do not appear. Where a call stands in place of a potency, no number is given. Calls of active or inactive are those of the source. Unless noted, the call rests on the fitted dose curve; in most records, active means well fitted curve in the direction sought with a large enough effect; inconclusive means small, poorly fitted or top-dose-only effect, or another doubt; inactive means no such curve, though single readings can be large; an effect the other way counts as inactive or inconclusive.
# What was measured:
# [1] = target: Muscarinic acetylcholine receptor M1 (Rattus norvegicus) (UniProt P08482); test: qHTS Assay for Antagonists of Acetylcholine Muscarinic M1 Receptor: Measurement of IP-One Response (AID 944); settings: CHO-M1 cells, IP-One HTRF, antagonist mode; series mostly up to 46.1 µM; further: nearly all actives have a fitted effect of over 75% in size
# Procedure, shortened: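 Read-out: HTRF competition between d2-IP1 and Eu-cryptate anti-IP1 antibody, emission 620 and 665 nm. Stimulus was carbachol, EC80 (200 nM), for 30 min in M1-CHO cells (rat receptor), after 10 min compound pre-treatment.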
# [2] = target: ATP-dependent DNA helicase Q1 (Homo sapiens) (UniProt P46063); test: qHTS Validation Assay for Inhibitors of RecQ-Like Dna Helicase 1 (RECQ1) (AID 2353); settings: recombinant RECQ1 helicase DNA unwinding assay; series mostly up to 25.6 µM
# Procedure, shortened: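 RECQ1T1 50 nM; forked duplex (20 bp + 30-nt ss tails) 200 nM, ATP 2 mM final; pH 8.0, 2 mM MgCl2, 2.5 ug/ml poly(dI-dC); 15 min compound preincubation; discontinuous kinetic read over 2 h at RT.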
# [3] = Quantitative high throughput screen for delayed death inhibitors of the malarial parasite plastid, 96 hour incubation (AID 488745); settings: Plasmodium falciparum growth; series mostly up to 28.7 µM;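 further: luciferase-expressing P. falciparum in erythrocytes at 2% hematocrit and 0.1% parasitemia; nearly all actives have a fitted effect of over 70% in size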
# Procedure, shortened: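 Luciferase-expressing P. falciparum, infected RBCs 2% Hct/0.1% parasitemia (final); 96 h cpd exposure, 37 C, 5% CO2; RPMI 1640 + 0.5% Albumax, bicarbonate, gentamycin. Readout: luminescence loss = growth inhibition.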
# [4] = Quantitative high throughput screen for delayed death inhibitors of the malarial parasite plastid, 48 hour incubation (AID 488752); settings: Plasmodium falciparum growth; series mostly up to 28.7 µM; further: nearly all actives have a fitted effect of over 65% in size
# Procedure, shortened: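 Luciferase-expressing P. falciparum in RBCs, 2% Hct, 0.1% parasitemia final; RPMI 1640 + 0.5% Albumax; 48 h, 37 C, 5% CO2; luminescence readout, signal drop = growth inhibition.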
# [5] = target: M-phase phosphoprotein 8 (Homo sapiens) (UniProt Q99549); test: qHTS Validation Assay for Inhibitors for MPP8 Chromodomain Interactions with Methylated Histone Tails (AID 488949); settings: AlphaScreen MPP8 binding to H3K9me3 peptide; series mostly up to 114 µM; further: potency means the concentration at half of the fitted maximal effect; nearly all actives have a fitted effect of over 55% in size
# Procedure, shortened: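 Chemiluminescent proximity assay: histidine-tag capture via nickel acceptor beads, biotin peptide via streptavidin donor beads. Protein and peptide each at 50 nM, pH 7.4, with 30 min incubations at room temperature for complex formation, compound exposure and bead binding.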
# [6] = target: Transient receptor potential cation channel subfamily V member 1 (Homo sapiens) (UniProt Q8NER1); test: HTS Assay for Compounds that Act as Enhancers of the Vanilloid Receptor 1 (AID 488979); settings: TRPV1-expressing cells, enhancer of channel activity, stimulated with capsaicin at EC20; series mostly up to 41.7 µM
# Procedure, shortened: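 TRPV1-expressing cells loaded with Fluo-8 calcium dye; compounds added and calcium influx read kinetically for 3 min (agonist phase), then capsaicin at EC20 added and read 2 min more for enhancement. Fluorescence ex 480/em 520 nm.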
# [7] = target: Thyrotropin receptor (Homo sapiens) (UniProt P16473); test: qHTS Assay for Antagonists of the Thyroid Stimulating Hormone Receptor (AID 488980); settings: TSHR-expressing cells, cAMP antagonist read-out; series mostly up to 57.5 µM
# Procedure, shortened: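 Inhibition of TSH-stimulated cAMP accumulation was quantified by homogeneous time-resolved FRET in TSHR-transfected HEK293 cells. Agonist: TSH, 4 nM final (EC80).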
# [8] = target: Tyrosyl-DNA phosphodiesterase 1 (Homo sapiens) (UniProt Q9NUW8); test: Confirmation Assay for Inhibitors of Tyrosyl-DNA Phosphodiesterase (TDP1) (AID 489007); settings: recombinant human TDP1 enzymatic activity, dose-response; further: potency means the concentration at half of the fitted maximal effect; nearly all actives have a fitted effect of over 40% in size
# Procedure, shortened: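 AlphaScreen read-out: streptavidin donor and anti-FITC acceptor beads (10 ug/ml) bind intact substrate, so Tdp1 removal of tyrosine-FITC lowers signal. Enzyme 1 nM, substrate 15 nM, 5 min reaction at room temperature after 15 min compound preincubation.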
# [9] = target: Thyrotropin-releasing hormone receptor (Homo sapiens) (UniProt P34981); test: qHTS for Small Molecule Agonists and Allosteric Enhancers of Human TRH Receptor: Validation Screen for Agonists (AID 493127;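 active means calcium activation more than 3 SD above the typical response in the agonist read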;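 further: intracellular calcium rise by fluo-8 fluorescence before TRH EC20 addition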); settings: TRH receptor agonist cell assay; at 2 µM; stronger effect = higher value
# Procedure, shortened: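 Read-out: intracellular calcium release measured kinetically by FDSS (fluo-8, ex 480/em 530 nm), 1 reading/s after a 10-cycle baseline. TRHR cells, 2000/well, cultured 18 h at 33.5C, dye-loaded at room temp. Compound-evoked positive calcium signal flags agonists.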
# [10] = Validation screen for small molecules that induce DNA re-replication in SW480 colon adenocarcinoma cells (AID 504364); settings: DNA re-replication phenotype (high-content imaging); series mostly up to 46.1 µM
# Procedure, shortened: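 Read-out: total Hoechst intensity of nuclei by fluorescence scanning imager; hits raise the fraction of nuclei with elevated DNA content. Cells received compound for 48 hr at 37 C before a 40 min stain.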
# [11] = target: Tyrosine-protein kinase Yes (Homo sapiens) (UniProt P07947); test: qHTS for small molecule inhibitors of Yes1 kinase: Primary Screen (AID 686947); settings: Yes1 kinase biochemical qHTS inhibition; series mostly up to 76.9 µM; further: potency means the concentration at half of the fitted maximal effect; nearly all actives have a fitted effect of over 60% in size
# Procedure, shortened: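 In this qHTS format, inhibition is expressed relative to DMSO controls with enzyme (maximum) and without enzyme (minimum). The 60 min room-temperature reaction uses 0.1 mM ATP, with ADP detected by luminescence.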
# [12] = qHTS for small molecule inhibitors of Yes1 kinase: Counter Assay (AID 686950); settings: series mostly up to 76.9 µM;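 further: no kinase present so only ADP-Glo detection of a fixed ADP amount is tested; luminescence from ADP-Glo reporting ADP in a fixed ATP and ADP mixture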
# Procedure, shortened: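 Measuring interference with ADP-Glo, the assay ran 60 min at room temperature on an ATP/ADP mix lacking enzyme. Values were normalized to ATP-plus-ADP (maximum) and ATP-only (minimum) DMSO controls.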
# [13] = target: Calcium and integrin-binding protein 1 (Homo sapiens) (UniProt Q99828); test: Primary qHTS for Identification of Calcium Integrin Binding Protein 1 (CIB1) Competitor (AID 1508620); settings: CIB1-GST / FITC-alphaIIb peptide fluorescence polarization; series mostly up to 114 µM;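 further: GST tagged CIB1 binding a fluorescein labelled alphaIIb integrin peptide tracer; top concentration of the series differs between compounds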
# Procedure, shortened: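 Fluorescence polarization competition: CIB1-GST (1 uM final) preincubated with compound 15 min at room temperature, then FITC-labeled alphaIIb peptide (100 nM final) added for another 15 min. Polarization read at Ex 480/Em 540.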
# [14] = target: Lysosomal acid glucosylceramidase (Homo sapiens) (UniProt P04062); test: Glucocerebrosidase-p2 (AID 348; in the data active means potency below about 10 µM; further: potency means the concentration at half of the fitted maximal effect); settings: purified GBA, blue fluorogenic substrate, 40 min
# Procedure, shortened: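 Normal human glucocerebrosidase (0.2 nM) with blue fluorogenic substrate (80 uM final) in citrate/phosphate pH 5.9 with 10mM sodium taurocholate, 0.01% tween-20; 40 min RT, NaOH/glycine stop; fluorescence Ex 365/Em 440; AC50 from a titration from 0.6 nM upwards.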
# [15] = target: ATP-dependent 6-phosphofructokinase (Trypanosoma brucei brucei) (UniProt O15648); test: qHTS Assay to Find Inhibitors of T. brucei phosphofructokinase: hit validation (AID 492961);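 further: luminescence reports ADP formed as PFK phosphorylates fructose-6-phosphate with ATP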; settings: T. brucei PFK, ADP-Glo luminescence; series mostly up to 51.4 µM
# Procedure, shortened: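 PFK 1.25 nM, F6P 0.5 mM, ATP 0.1 mM, MgCl2 5 mM, 0.1 M TEA pH 8.0, Tween20 0.01%, BSA 0.1%; 45 min RT. ADP-Glo two-step detection, luminescence. qHTS titration; curve fitting with curve-class categorization.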
# CP291 = test: qHTS profiling for inhibitors of Plasmodium falciparum proliferation (AID 504749); further: nearly all actives have a fitted effect of over 60% in size; settings: P. falciparum in erythrocytes, SYBR Green DNA, 72 h; series mostly up to 28.7 µM
# Procedure, shortened: (§1)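 Fluorescence of SYBR Green-bound parasite DNA, read at 485/535 nm, served as the growth measure. Infected erythrocytes were cultured with compound 72 h; artemisinin (0.29 uM) and DMSO wells defined the normalization range.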
# DIV14 = test: as above; settings: P. falciparum in erythrocytes, SYBR Green DNA, 72 h; series mostly up to 28.7 µM
# Procedure, shortened: as §1
# DIV17 = test: as above; settings: P. falciparum in erythrocytes, SYBR Green DNA, 72 h; series mostly up to 28.7 µM
# Procedure, shortened: as §1
# GB4 = test: as above; settings: P. falciparum in erythrocytes, SYBR Green DNA, 72 h; series mostly up to 28.7 µM
# Procedure, shortened: as §1
# W2 = test: as above; settings: P. falciparum in erythrocytes, SYBR Green DNA, 72 h; series mostly up to 28.7 µM
# Procedure, shortened: as §1
# Tyrosyl-DNA phosphodiesterase 1 (Homo sapiens), sequence (Q9NUW8 whole entry, looked up): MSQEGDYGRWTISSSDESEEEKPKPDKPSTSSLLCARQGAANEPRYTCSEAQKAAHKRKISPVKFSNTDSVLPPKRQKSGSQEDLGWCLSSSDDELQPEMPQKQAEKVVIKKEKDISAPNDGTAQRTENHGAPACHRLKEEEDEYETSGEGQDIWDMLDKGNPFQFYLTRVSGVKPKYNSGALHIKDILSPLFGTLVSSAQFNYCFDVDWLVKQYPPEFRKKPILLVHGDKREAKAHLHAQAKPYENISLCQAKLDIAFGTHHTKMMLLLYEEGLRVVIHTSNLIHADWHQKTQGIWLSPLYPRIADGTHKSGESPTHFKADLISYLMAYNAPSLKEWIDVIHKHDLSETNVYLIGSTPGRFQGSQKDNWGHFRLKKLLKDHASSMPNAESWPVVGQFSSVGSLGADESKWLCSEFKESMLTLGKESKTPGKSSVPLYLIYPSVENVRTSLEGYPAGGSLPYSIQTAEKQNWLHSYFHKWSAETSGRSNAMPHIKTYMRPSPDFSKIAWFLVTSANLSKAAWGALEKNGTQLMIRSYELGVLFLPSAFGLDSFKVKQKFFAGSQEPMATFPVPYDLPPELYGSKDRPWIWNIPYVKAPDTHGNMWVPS
# Transient receptor potential cation channel subfamily V member 1 (Homo sapiens), sequence (Q8NER1 whole entry, looked up): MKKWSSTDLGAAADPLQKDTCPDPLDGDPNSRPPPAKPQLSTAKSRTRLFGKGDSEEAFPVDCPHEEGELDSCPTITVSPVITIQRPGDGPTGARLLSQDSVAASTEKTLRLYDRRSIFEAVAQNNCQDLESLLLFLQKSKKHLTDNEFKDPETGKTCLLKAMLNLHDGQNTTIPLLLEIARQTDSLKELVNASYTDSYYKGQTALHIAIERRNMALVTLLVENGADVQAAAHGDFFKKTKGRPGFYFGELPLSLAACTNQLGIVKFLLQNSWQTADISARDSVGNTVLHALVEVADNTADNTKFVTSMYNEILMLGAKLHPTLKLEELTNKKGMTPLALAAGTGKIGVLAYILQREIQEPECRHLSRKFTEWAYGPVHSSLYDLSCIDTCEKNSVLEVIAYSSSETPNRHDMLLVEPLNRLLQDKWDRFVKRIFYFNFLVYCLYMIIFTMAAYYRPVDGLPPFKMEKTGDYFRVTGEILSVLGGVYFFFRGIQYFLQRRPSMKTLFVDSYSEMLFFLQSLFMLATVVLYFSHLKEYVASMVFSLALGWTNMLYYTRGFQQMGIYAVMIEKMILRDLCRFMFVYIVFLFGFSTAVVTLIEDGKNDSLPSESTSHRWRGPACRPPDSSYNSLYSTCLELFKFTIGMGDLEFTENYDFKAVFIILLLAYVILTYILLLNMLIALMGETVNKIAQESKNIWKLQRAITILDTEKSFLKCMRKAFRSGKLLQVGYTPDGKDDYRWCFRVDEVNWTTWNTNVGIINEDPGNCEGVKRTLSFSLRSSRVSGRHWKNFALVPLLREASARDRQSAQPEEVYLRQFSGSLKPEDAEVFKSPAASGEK
# Thyrotropin-releasing hormone receptor (Homo sapiens), sequence (P34981 whole entry, looked up): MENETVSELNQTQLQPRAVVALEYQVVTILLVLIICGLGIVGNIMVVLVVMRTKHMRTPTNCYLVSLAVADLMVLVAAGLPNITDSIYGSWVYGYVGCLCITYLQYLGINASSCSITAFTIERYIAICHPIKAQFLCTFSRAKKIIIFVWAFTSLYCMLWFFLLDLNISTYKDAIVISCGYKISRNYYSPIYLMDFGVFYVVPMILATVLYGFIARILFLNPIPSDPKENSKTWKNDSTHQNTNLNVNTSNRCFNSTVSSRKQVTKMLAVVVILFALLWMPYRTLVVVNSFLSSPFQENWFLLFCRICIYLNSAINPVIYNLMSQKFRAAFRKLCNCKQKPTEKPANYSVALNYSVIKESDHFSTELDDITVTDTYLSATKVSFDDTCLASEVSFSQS
# M-phase phosphoprotein 8 (Homo sapiens), sequence (Q99549 whole entry, looked up): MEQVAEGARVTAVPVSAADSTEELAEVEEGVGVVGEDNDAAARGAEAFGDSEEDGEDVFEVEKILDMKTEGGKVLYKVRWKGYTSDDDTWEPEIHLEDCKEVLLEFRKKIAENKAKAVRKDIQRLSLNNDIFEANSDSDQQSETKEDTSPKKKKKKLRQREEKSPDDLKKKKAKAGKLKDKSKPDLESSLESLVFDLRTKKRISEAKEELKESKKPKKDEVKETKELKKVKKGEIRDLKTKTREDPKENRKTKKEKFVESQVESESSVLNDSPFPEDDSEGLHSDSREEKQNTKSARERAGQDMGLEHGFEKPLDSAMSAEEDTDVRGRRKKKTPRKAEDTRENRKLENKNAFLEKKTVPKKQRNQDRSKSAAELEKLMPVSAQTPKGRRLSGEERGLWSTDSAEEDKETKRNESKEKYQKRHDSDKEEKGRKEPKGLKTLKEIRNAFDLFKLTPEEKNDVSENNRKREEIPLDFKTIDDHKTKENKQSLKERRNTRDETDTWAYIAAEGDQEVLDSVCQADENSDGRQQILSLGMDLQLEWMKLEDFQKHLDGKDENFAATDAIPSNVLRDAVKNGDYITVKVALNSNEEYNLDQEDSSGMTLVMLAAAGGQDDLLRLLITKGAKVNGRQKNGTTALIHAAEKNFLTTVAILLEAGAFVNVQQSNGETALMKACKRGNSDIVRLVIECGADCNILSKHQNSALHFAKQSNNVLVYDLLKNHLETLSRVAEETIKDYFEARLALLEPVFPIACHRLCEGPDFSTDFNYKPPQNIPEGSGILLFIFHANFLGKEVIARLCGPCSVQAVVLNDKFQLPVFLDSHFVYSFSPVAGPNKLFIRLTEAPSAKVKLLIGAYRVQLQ
# Calcium and integrin-binding protein 1 (Homo sapiens), sequence (Q99828 whole entry, looked up): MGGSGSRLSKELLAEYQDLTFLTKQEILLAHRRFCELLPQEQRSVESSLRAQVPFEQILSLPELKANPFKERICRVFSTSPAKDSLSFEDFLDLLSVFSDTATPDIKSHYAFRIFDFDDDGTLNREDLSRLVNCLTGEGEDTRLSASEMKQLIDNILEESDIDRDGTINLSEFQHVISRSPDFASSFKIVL
# Muscarinic acetylcholine receptor M1 (Rattus norvegicus), sequence (P08482 whole entry, looked up): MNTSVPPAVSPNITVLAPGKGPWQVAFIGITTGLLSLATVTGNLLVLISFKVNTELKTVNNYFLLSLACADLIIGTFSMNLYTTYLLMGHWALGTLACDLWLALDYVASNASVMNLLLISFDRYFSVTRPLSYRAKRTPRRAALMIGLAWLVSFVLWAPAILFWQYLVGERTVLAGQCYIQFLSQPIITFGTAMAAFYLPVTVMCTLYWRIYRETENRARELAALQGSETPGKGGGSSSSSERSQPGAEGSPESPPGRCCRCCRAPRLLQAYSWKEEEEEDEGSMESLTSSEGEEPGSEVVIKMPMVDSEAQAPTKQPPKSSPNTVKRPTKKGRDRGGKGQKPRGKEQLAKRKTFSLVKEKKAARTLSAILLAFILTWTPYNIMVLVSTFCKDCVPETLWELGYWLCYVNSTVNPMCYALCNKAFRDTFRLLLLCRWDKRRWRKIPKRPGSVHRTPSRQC
# ATP-dependent DNA helicase Q1 (Homo sapiens), sequence (P46063 whole entry, looked up): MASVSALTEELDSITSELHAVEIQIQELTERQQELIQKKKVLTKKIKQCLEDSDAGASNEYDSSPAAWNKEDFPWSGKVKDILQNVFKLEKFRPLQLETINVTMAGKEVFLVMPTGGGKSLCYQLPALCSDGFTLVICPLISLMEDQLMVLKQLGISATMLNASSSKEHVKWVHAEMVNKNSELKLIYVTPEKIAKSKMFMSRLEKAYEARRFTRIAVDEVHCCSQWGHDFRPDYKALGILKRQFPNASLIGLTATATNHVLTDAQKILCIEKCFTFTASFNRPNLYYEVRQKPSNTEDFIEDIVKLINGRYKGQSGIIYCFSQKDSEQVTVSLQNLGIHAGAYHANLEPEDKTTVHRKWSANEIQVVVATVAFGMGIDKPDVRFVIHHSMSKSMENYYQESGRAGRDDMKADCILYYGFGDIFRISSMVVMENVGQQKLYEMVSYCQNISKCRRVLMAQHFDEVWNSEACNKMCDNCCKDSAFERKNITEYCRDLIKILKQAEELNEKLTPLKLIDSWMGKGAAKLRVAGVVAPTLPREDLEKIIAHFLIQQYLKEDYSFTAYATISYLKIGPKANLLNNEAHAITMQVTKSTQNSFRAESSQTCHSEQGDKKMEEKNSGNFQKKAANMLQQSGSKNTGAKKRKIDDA
# Lysosomal acid glucosylceramidase (Homo sapiens), sequence (P04062 whole entry, looked up): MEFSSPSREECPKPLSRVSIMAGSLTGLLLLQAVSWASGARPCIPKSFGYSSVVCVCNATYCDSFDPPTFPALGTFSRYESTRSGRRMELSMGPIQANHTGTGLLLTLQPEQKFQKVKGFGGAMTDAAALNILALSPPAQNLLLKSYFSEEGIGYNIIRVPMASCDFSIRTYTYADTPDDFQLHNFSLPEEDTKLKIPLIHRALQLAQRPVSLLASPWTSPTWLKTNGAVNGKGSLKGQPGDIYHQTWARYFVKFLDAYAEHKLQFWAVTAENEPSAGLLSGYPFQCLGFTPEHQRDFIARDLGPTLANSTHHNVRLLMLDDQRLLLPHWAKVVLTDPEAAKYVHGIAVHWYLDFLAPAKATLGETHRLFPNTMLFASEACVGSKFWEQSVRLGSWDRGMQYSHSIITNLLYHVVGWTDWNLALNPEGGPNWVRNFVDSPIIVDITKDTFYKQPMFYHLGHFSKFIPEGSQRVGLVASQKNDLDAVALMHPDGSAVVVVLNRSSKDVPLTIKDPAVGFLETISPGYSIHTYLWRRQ
compound,measurement,setting,value
O=C(Nc1cc(C(=O)Nc2ccc(S(=O)(=O)O)cc2S(=O)(=O)O)cc(C(=O)Nc2ccc(S(=O)(=O)O)cc2S(=O)(=O)O)c1)Nc1cc(C(=O)Nc2ccc(S(=O)(=O)O)cc2S(=O)(=O)O)cc(C(=O)Nc2ccc(S(=O)(=O)O)cc2S(=O)(=O)O)c1,Potency,[1],inactive
same,Potency,[2],inactive
same,Potency,[3],inactive
same,Potency,[4],inactive
same,Potency,[5],6.31 µM (active)
same,outcome,[6],inactive
same,outcome,[7],inactive
same,Potency,[8],316 nM (active) and 1.26 µM (active)
same,activation,[9],0.312%
same,outcome,[10],inactive
NS(=O)(=O)c1cccc(N=Cc2c(O)[nH]c3ccccc23)c1,Potency,[11],10.4 µM (active)
same,outcome,[12],inactive
CC(C)n1nc(Cc2cccc3ccccc23)c2c(N)ncnc21,outcome,[13],inactive
COC(=O)[C@@H]1[C@@H]2C[C@H]3c4[nH]c5ccccc5c4CCN3C[C@@H]2CC[C@@H]1O,Potency,[14],> 11.4 µM
same,outcome,[15],inactive
same,Potency,CP291,inactive
same,Potency,DIV14,inactive
same,Potency,DIV17,inactive
same,Potency,GB4,inactive
same,Potency,W2,inactive
